Results on 27 molecules are retold here after PubChem BioAssay (NCI).

SMILES strings stand for the structures. This is part of a sample that, as a whole, favours compounds with a hit. Of some 83,000 tested, about 20% had one in any assay.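 Note: values are percent growth. 100 is the growth of untreated cells, values between 100 and 0 indicate rising inhibition; between -100 and 0 indicates cell death.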 A number with no mark means an inactive call. Activity calls are given as the source filed them. How the source made its calls: active means growth percent below 10; inactive means the rest.

Common to all, as to assay: NCI-60 one-dose screen, 48 h (100 = growth as untreated, 0 = no growth, -100 = all killed)
What all share (settings): 10 µM unless noted

The subject of test [1] is NCI-H23 lung.
Test [2] concerns NCI-H226 lung.
Test [3] has as its system NCI-H322M lung.
Test [4] relates to HOP-62 NSCLC.
Test [5] relates to NCI-H460 lung.
Test [6] relates to HOP-92 NSCLC.
Test [7] concerns NCI-H522 lung.
The test system of test [8] is A549/ATCC NSCLC.
In test [9] the test system is 786-0 renal.
Test [10] concerns COLO 205 colon.

Consider `CC(O)c1cccc(/C(N)=N/C(N)=N/c2nc3ccccc3s2)c1` (stereo not given), for which the growth is 91.6% in test [1]; 85.9% in [2]; 97.4% in [3]; 98.6% in [4]; 85.4% in test [5]; 97.6% in [6]. Besides, the growth in [7] is 96.9%; in [8], 82%; in test [9], 101%; in [10], 109%.

`CCOC(=O)c1ccccc1NC1=C(Cl)C(=O)c2nc(C)ccc2C1=O`: the growth in test [1] was 81.5%; in test [2] it was 100%; in test [3], 101%; in test [4] it was 102%; in [5], 99.8%; in test [6], 118%. The growth is 102% in test [7], 107% in test [8], 104% in test [9] and 120% in [10].

For `CC1=Cc2ccccc2OC12C=Cc1ccccc1O2` (stereo not given), the growth in [1] was 86.5%; in test [2], 91.7%; in test [3], 89.7%; in test [4] it was 89.5%; in test [5] it was 104%; in test [6] it was 98.6%. In addition, the growth in test [7] was 97.2%; in test [8], 104%; in test [9], 105%; in [10], 110%.

As to `O=C(/C=C/c1ccccc1Cl)Nc1ncc(Cc2cc(Cl)ccc2Cl)s1`, the growth in [1] is 50.9%; in test [2], 39.4%; in [3], 48.5%; in test [4] it was 22%; in [5], 8.08% (active); in test [6], 35.4%. Moreover, the growth in test [7] is 12.3%; in test [8], 40%; in test [9], 33.3%; in test [10], 5.37% (active).

Take `C#CCOc1cccc(-c2nc(N)nc(Nc3ccccc3SSc3ccccc3Nc3nc(N)nc(-c4cccc(OCC#C)c4)n3)n2)c1`: the growth in test [1] was -6.17% (active); in [2], 1.74% (active); in [3] it was 80.9%; in test [4], -63.2% (active); in test [5], -15.7% (active); in [6], 87.6%. Moreover, the growth is 79.8% in test [7], -39.7% (active) in test [8], 96.9% in test [9] and 114% in [10].

In the case of `COC(=O)c1ccc(NC2=C(Cl)C(=O)C(C)=C(C)C2=O)cc1`, the growth was 68.5% in test [1]; 72.9% in [2]; 99.6% in test [3]; 66.2% in [4]; 79.3% in test [5]; 64.9% in test [6]. Also, the growth in test [7] was 53.1%; in test [8], 81.5%; in test [9], 84.9%; in test [10], 104%.

For the molecule `C=C1CCc2nc(SCC(=O)O)ccc2N1`, the growth in [1] was 95.6%; in test [2], 99%; in test [3] it was 105%; in test [4], 103%; in test [5], 102%; in test [6], 120%. Further, the growth in test [7] is 96.7%; in test [8], 108%; in test [9] it was 106%; in test [10], 107%.

On to `COc1ccc(Cn2cc(C#N)c(N)c2C(C)=O)cc1`, for which the growth in test [1] is 101%; in test [2], 101%; in test [3] it was 98.8%; in test [4], 104%; in test [5], 104%; in test [6] it was 87.5%. The growth in test [7] was 102%; in test [8] it was 110%; in test [9], 111%; in test [10] it was 111%.

For the molecule `O=C(CSc1nc2ccccc2c(=O)n1-c1ccc(Cl)cc1)N/N=C/c1ccc(Oc2ccc(Cl)cc2)cc1`, the growth in [1] was 3.12% (active); in test [2] it was 75.6%; in [3], 89.8%; in test [4] it was 32.6%; in test [5], -34.5% (active); in test [6], 2.59% (active). For the same molecule, the growth was 20.7% in test [7], 16.5% in test [8], -4.71% (active) in [9] and 14.6% in test [10].

For `Cc1ccc2c(n1)C(=O)C(Cl)=C(Nc1cccc(C)c1C)C2=O`, the growth was -10.6% (active) in test [1]; 18.7% in test [2]; 16.9% in test [3]; -0.0437% (active) in [4]; 36.8% in test [5]; -1.44% (active) in test [6]. In addition, the growth is -37.5% (active) in test [7], 41.5% in [8], 21.9% in test [9] and 87.7% in test [10].

For the molecule `Cc1[nH]c(C(=O)Nc2ccc(C(N)=O)cc2N2CCOC(C)C2)c(Cl)c1Cl` (stereo not given), the growth in test [1] is 96.2%; in test [2], 89.9%; in [3] it was 95.1%; in [4], 98.4%; in test [5], 102%; in [6], 107%. The growth in test [7] was 95.1%; in test [8], 99.6%; in test [9], 92.9%; in test [10], 124%.

As to `CC(C)NC(=O)c1cc(-c2ccc(NC(=O)Nc3ccc(F)cc3)cc2)nc2cccnc12`, the growth in test [1] is 99.4%; in [2], 99.1%; in test [3], 104%; in test [4], 101%; in test [5] it was 104%; in test [6] it was 96.7%. The growth in test [7] is 96.8%; in test [8] it was 104%; in test [9], 97.1%; in test [10], 118%.

`Cn1c(SCC(=O)c2ccc(Br)cc2)nc2ccccc2c1=O`: the growth in test [1] is 85.3%; in test [2], 90.7%; in test [3] it was 95.8%; in [4] it was 105%; in test [5] it was 102%; in [6] it was 91.3%. Further, the growth in [7] is 86.4%; in test [8], 96.3%; in test [9], 91.2%; in test [10] it was 121%.

For `Cc1cc(Br)ccc1-n1cc(C#N)c(N)c1C(=O)c1ccc(Br)cc1`, the growth in test [1] was 92.7%; in test [2], 97.7%; in test [3] it was 104%; in [4], 103%; in test [5], 113%; in [6], 94.2%. Further, the growth in test [7] is 99.6%; in [8], 105%; in test [9], 93.5%; in [10], 118%.

In the case of `NCCNC(=O)c1cccc(COc2ccccc2NC(=O)c2cc(Cl)c(Cl)[nH]2)c1`, the growth in test [1] was 98.1%; in [2], 96.4%; in [3], 102%; in test [4] it was 104%; in test [5] it was 104%; in test [6], 107%. Moreover, the growth in test [7] was 104%; in [8], 98.6%; in test [9], 90.3%; in [10] it was 113%.

For `COC(=O)[C@@H](Cc1c[nH]c2ccccc12)NC(=O)CCCCOc1cc(O)c2c(=O)cc(-c3ccccc3)oc2c1`, the growth in test [1] was 35.2%; in test [2] it was 88.8%; in test [3] it was 95.8%; in [4], 96.2%; in test [5], 94.4%; in test [6], 60.6%. The growth in test [7] is 86.7%; in [8], 86.7%; in test [9] it was 97%; in test [10] it was 90.4%.

As to `O=C(CCCCCCN1CC(=O)N2[C@@H](c3ccccc3Br)c3[nH]c4ccccc4c3C[C@H]2C1=O)NO`, the growth in test [1] is 63.9%; in [2], 99.7%; in [3], 66.1%; in test [4] it was 61.5%; in [5], 51.8%; in test [6], 29%. Moreover, the growth was -5.74% (active) in test [7], 88.4% in test [8], 87.3% in test [9] and 42.8% in [10].

Turning to `Cc1ccc(CSC2=C(Cl)CN(c3ccc(Cl)cc3)C2=O)cc1`, the growth is 105% in [1]; 98.4% in test [2]; 104% in [3]; 103% in test [4]; 103% in test [5]; 95.2% in test [6]. Moreover, the growth in test [7] is -4.44% (active); in [8], 104%; in [9], 105%; in [10] it was 129%.

As to `N#C/C(=C\c1ccc(-c2ccc(Cl)c(Cl)c2)o1)C(=O)Nc1ncc(Cc2ccc(Cl)cc2)s1`, the growth in test [1] is 38.2%; in test [2] it was 73.6%; in test [3], 33%; in test [4], 72.1%; in test [5], -42.4% (active); in test [6], 81.5%. The growth in test [7] was 47.1%; in [8] it was 11.6%; in [9], 11.4%; in [10], 55.8%.

As to `Cc1ccc2c(n1)C(=O)C(Cl)=C(Nc1ccccc1C(=O)OC(C)(C)C)C2=O`, the growth in test [1] was 10.6%; in test [2] it was 74.9%; in test [3], 98.7%; in test [4] it was 95.3%; in test [5] it was 86.2%; in test [6], -72% (active). Besides, the growth in [7] was -33.8% (active); in test [8], 102%; in [9], -79.2% (active); in test [10], -66.1% (active).

Consider `NS(=O)(=O)c1cccc(Nc2nc(SCC(=O)c3ccc(Cl)cc3)nc3c2CCC3)c1`, for which the growth was 75.1% in [1]; 87.7% in test [2]; 97.1% in test [3]; 76.3% in [4]; 97.6% in test [5]; 63.3% in test [6]. For the same molecule, the growth in test [7] was 95.6%; in test [8], 91.7%; in [9], 82.5%; in test [10], 109%.

As to `CCCCCCN1C=C/C(=C\C(=O)n2ccc3ccccc32)c2ccccc21`, the growth in [1] was 9.61% (active); in [2], 52.9%; in test [3] it was 93.5%; in test [4] it was 89.6%; in [5], 87.7%; in test [6], 82.6%. The growth in [7] is 57.7%; in test [8], 84.3%; in [9], 86.6%; in test [10], 87.3%.

Regarding `CN1CCN(Cc2ccc(NC(=O)c3cncc(C#Cc4cnc5ccc(OC6CCOCC6)nn45)c3)cc2C(F)(F)F)CC1`, the growth in test [1] is -58.7% (active); in test [2], -58.4% (active); in test [3], -44.7% (active); in [4], -77.4% (active); in [5] it was -77.9% (active); in test [6], -31.8% (active). Moreover, the growth in test [7] is -75.5% (active); in test [8], -77.3% (active); in test [9] it was -89.1% (active); in test [10], -82.8% (active).

For the molecule `CC1=C(C)C(=O)C(Nc2ccc(C)cc2)=C(Br)C1=O`, the growth was 87.7% in test [1]; 86.5% in test [2]; 104% in test [3]; 83.2% in test [4]; 102% in [5]; -35.8% (active) in test [6]. The growth in test [7] was 96.1%; in test [8], 100%; in test [9], 106%; in test [10], 124%.

On to `Cn1cc(-c2nnc(N)nc2-c2c[nH]c3ccc(Br)cc23)c2cc(Br)ccc21`, for which the growth is 98.3% in test [1]; 112% in [2]; 104% in test [3]; 106% in [4]; 107% in test [5]; 111% in [6]. Further, the growth in test [7] was 85.7%; in [8], 104%; in test [9], 89.5%; in [10], 116%.

Take `COc1cc(/C=N\NC(=O)c2ccc3nc(-c4ccc(Br)cc4)[nH]c3c2)cc(OC)c1OC`: the growth in test [1] is 40.2%; in [2], 48.7%; in test [3], 76.8%; in [4], 72.6%; in [5], 42.3%; in test [6] it was 34.4%. Besides, the growth was 45.4% in test [7], 72.5% in test [8], 38.4% in test [9] and 32.5% in test [10].

`CCOC(=O)c1cnc2c(-c3ccc(Cl)c(Cl)c3)cnn2c1`: the growth is 82% in test [1]; 80.1% in [2]; 90.8% in [3]; 69.1% in test [4]; 99.7% in test [5]; 39.9% in test [6]. The growth was 66.9% in test [7], 96.4% in test [8], 90.8% in [9] and 76.8% in test [10].
